Source: PubChem BioAssay (National Center for Advancing Translational Sciences (NCATS))
RE007 growth inh: qHTS Assay for Inhibitors of the HIV-1 protein Vpr; 0.21% of 360,000 active; S. pombe RE007 Vpr strain, BacTiter-Glo ATP luminescence, 24 h; Potency, µM (top dose mostly 92.2 µM), inactives show at the highest dose activity change, negative = less growth, hits mostly inhibitors; active = well fitted falling curve with a large enough effect; inconclusive = small, poorly fitted or top-dose-only effect; inactive = no such curve, though single readings can be large or run the other way; also: potency is read from the fitted curve at half-maximal effect; % is scaled to controls: 0 for no effect and ±100 for the full control effect; nearly all actives have a fitted effect of over 50% in size
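Fission yeast strain RE007, carrying one chromosomally integrated HIV-1 vpr copy, was seeded at OD 0.01 in PMG+AL medium with 23 nL pinned compound. After 24 h at 30 °C and 99% humidity, viability was read by BacTiter-Glo luminescence.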
LmPK inh: qHTS Assay for Inhibitors of Leishmania Mexicana Pyruvate Kinase (LmPK); purified LmPK, Kinase-Glo ATP luminescence, 1 h; Potency, µM (titrated, usually from 57.5 µM), for inactives: at the highest dose activity change, negative = inhibition, most hits filed as inhibitors; 0.37% of 290,000 active; AID 1721, 2009; also: potency is read from the fitted curve at half-maximal effect; % is scaled to controls: 0 for no effect and ±100 for the full control effect
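ATP generated from ADP (0.1 mM) and PEP (0.5 mM) by 0.1 nM LmPK over 1 h at room temperature (pH 7.2 imidazole buffer) was detected by coupled luciferase luminescence. Values were normalized to uninhibited and no-enzyme wells.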
TbPYK inhibitor: qHTS of Trypanosoma Brucei Inhibitors. pyruvate kinase (Trypanosoma brucei), Q57TT1. TbPYK enzyme, Kinase-Glo Plus ATP luminescence, 45 min. Potency, µM (highest dose often 76.8 µM), inactives show top-dose activity, negative = inhibition, hits mostly inhibitors. 0.12% of 410,000 active. AID 624173, 2012; also: potency is read from the fitted curve at half-maximal effect; % is scaled to controls: 0 for no effect and ±100 for the full control effect; nearly all actives have a fitted effect of over 50% in size
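Assay buffer: 50 mM TEA pH 7.2, 100 mM KCl, 10 mM MgCl2, 0.05% BSA, 0.01% Tween-20. Pyruvate kinase from T. brucei plus substrate met compound, then ADP (130 uM final). Luminescence was read post 45 min RT.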
CHX counter: Cycloheximide Counterscreen for Small Molecule Inhibitors of Shiga Toxin. 12% of 300,000 active. max response, %. AID 2314, 2010. cell reporter, cycloheximide protein synthesis inhibition counterscreen; in the data active = max response mostly above about 13%, no sharp cut-off; inactive = mostly below about 14%; also: read at 38.3 µM for the half of the compounds with a filed dose; 0% is about no effect
Shiga toxin inh: A qHTS for Small Molecule Inhibitors of Shiga Toxin; Vero cells, Shiga toxin protein synthesis inhibition reporter; inhibition, % at 38.7 µM; 9.2% of 290,000 active; in the data active = inhibition mostly above about 28%, no sharp cut-off; inactive = mostly below about 43%; also: 0% is about no effect
FBPA Giardia inh: qHTS Assay for Inhibitors of Fructose-1,6-bisphosphate Aldolase from Giardia Lamblia. A8B2U2. purified Giardia FBPA. Potency, µM (top dose mostly 59.6 µM), inactives show at the highest dose activity, negative = inhibition, actives largely listed as inhibitors. 0.71% of 290,000 active. AID 2451, 2010; also: potency is read from the fitted curve at half-maximal effect; % is scaled to controls: 0 for no effect and ±100 for the full control effect; nearly all actives have a fitted effect of over 55% in size
Target sequence (A8B2U2 whole entry, looked up): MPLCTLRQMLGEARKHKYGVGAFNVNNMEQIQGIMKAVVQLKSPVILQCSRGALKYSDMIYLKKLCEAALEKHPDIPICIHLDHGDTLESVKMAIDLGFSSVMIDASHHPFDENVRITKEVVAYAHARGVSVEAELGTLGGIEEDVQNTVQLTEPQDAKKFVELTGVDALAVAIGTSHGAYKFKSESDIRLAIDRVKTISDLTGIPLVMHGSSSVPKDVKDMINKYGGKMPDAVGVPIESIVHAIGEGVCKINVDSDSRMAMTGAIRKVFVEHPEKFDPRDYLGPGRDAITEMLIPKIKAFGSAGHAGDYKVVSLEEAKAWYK
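Giardia FBPA (40 nM reagent) was preincubated 10 min at RT with compound (up to 57.5 uM final), then substrate plus GAPDH/TPI/NAD/arsenate coupling system with diaphorase/resazurin was added; resorufin fluorescence (525/598 nm) was read after 20 min.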
Active calls of the source: *; ? = inconclusive; · = no result given; + = active, no number; [ ] = another dose, or the depositor's remark. The sample as a whole holds a higher share of hits than the screen did. Unless noted, calls follow the shape of the dose curve; as a rule, active = well fitted curve in the direction sought with a large enough effect; inconclusive = small, poorly fitted or top-dose-only effect, or another doubt; inactive = no such curve, though single readings can be large; an effect the other way counts as inactive or inconclusive.

SMILES | RE007 growth inh | LmPK inh | TbPYK inhibitor | CHX counter | Shiga toxin inh | FBPA Giardia inh
CCC(=O)Oc1ccc(NC(=O)c2ccco2)cc1 | -28% | -14% | -9% | 7 | 33 | -9%
Cn1c(-c2ccc(F)cc2)cnc1NCc1ccccc1 | 0% | 0% | -1% | 20* | 55 | -15%
Cc1nc2ccn(Cc3cccnc3)c(=O)c2cc1C(=O)Nc1ccc(F)cc1F | · | · | 0% | · | · | ·
Cc1cn(C)c(CC(=O)Nc2ccc(F)cc2Cl)c1C(=O)O | · | · | 2% | · | · | ·
Clc1cccc(N2CCN(c3nc4ccccc4c4nc(-c5ccccc5)nn34)CC2)c1 | · | · | 0% | · | · | ·
C=CCn1c(C)cc(C(=O)COc2ccc(S(=O)(=O)N3CCCC3)cc2[N+](=O)[O-])c1C | 12% | 1% | -3% | 13* | 14 | 1%
CCOC(=O)C1(Cc2ccccc2Cl)CCN(C(=O)c2cc(C)on2)CC1 | -3% | 0% | -2% | 28* | 40* | 3%
COc1ccc(NC(=O)c2ccc([N+](=O)[O-])s2)c([N+](=O)[O-])c1 | 0% | 1% | -2% | 25 | 46* | 0%
Cc1cccnc1NC(=O)Cn1nc(-c2ccccc2)oc1=S | -12% | 0% | -7% | 40* | 89* | -11%
COc1ccc(/C=N/NC(=O)c2ccc3c(c2)OCO3)cc1 | 10% | -1% | 1% | 27* | 102* | -4%
CC(=O)Nc1cccc(N/C=C(\C=O)c2nc3ccccc3o2)c1 | 5% | 1% | 1% | 29* | 36* | -14%
Cc1ccc2[nH]c3c(=O)n4c(nc3c2c1)SCC4 | -10% | -5% | -6% | 24* | 28 | -2%
COc1ccccc1CC(=O)N1CCCc2cc(C)ccc21 | -19% | 1% | -6% | 3 | 10 | 0%
Cc1cc(C)cc(NC(=O)Nc2ccc3c(c2)CCC3)c1 | 13% | -11% | 2% | -3 | -2 | ·
Cc1ccc(-n2c(=O)c3sc4ccccc4c3n(CC(=O)NC3CCCC3)c2=O)cc1C | · | · | 4% | · | · | ·
O=C(Nc1nc2cc3c(cc2s1)OCO3)C1CC1 | 2% | -1% | 5% | 24* | 81* | 3%
CCN(CC)c1ccc(/C=N/Nc2cccc(C)c2)c(O)c1 | 7% | 4% | 1% | 2 | 21 | ?
Cc1ccc(-c2csc(-c3c[nH]c4ccccc34)n2)c(C)c1 | ? | 2% | 3% | 36* | 78* | -8%
COc1ccc(-c2nnc(SCc3cc(=O)c4cc(C)cc(C)c4[nH]3)n2C)cc1 | · | · | 4% | · | · | ·
Clc1ccccc1-c1nc(/C=N/N2CCOCC2)c2ccccn12 | 3% | -1% | 1% | 7 | 27 | ?
O=C1NC2(C=Cc3c(ccc4ccccc34)O2)Oc2ccccc21 (stereo not given) | ? | -5% | 5% | 31* | 84* | -2%
CCOc1ccc(-c2cn(-c3ccc(OC)cc3)c(SC)n2)cc1 | 1% | -5% | 2% | 68* | 113* | -5%
COc1ccc(N(/N=C2\Sc3ccccc3C2=O)C(C)=O)cc1 | -1% | -3% | 6% | 60* | + | 3%
O=C(CSc1nnc(NC(=O)c2ccccc2[N+](=O)[O-])s1)NC1CCCC1 | -12% | · | -21% | · | · | ·
Cc1cc(-c2nnc(SCC(=O)Nc3ccccc3C(F)(F)F)n2N)n[nH]1 | 17% | 2% | -19% | -4 | -11 | 7%
SMILES | RE007 growth inh | LmPK inh | TbPYK inhibitor | CHX counter | Shiga toxin inh | FBPA Giardia inh
Cc1ccc(NC(=O)CSCc2ccco2)cc1 | 2% | -4% | 3% | 23* | 105* | -4%
O=C(CSc1nnc(-c2ccc(O)cc2)o1)Nc1ccccc1 | 2% | 2% | -4% | 28* | 61* | 4%
CCCCCCCCCCCCCCCCOCC(COP(=O)([O-])OCC[N+](C)(C)C)OC (stereo not given) | · | · | · | · | · | 2%
CCCCCCCCCCCCC/C=C/C(O)C(COP(=O)(O)OCCN)NC(=O)CCCCCCCCCCCCCCCCC (stereo not given) | · | · | · | -4 | 0 | 4%
COc1cnn(-c2cc(Oc3ccc(C)cc3)ncn2)c(=O)c1Cl | ? | 2% | -4% | -1 | -6 | 4%
CCc1ccc(S(=O)(=O)Nc2cccc(-c3ccc(N4CCOCC4)nn3)c2)cc1 | · | · | 1% | · | · | ·
CN1CCN(CC#CCOc2ccc(Cl)cc2)CC1 | 9% | -3% | 1% | 21* | · | ?
O=C1C(c2ccncc2)=C(O)c2ccccc21 | ? | ? | -5% | 26* | 12 | -4%
Cc1ccc(C)c(C(=O)CN2Cc3ccccc3C2=O)c1 | -1% | 2% | -2% | 22* | 65* | 0%
S=c1[nH]nc(Cc2cccs2)n1-c1cccc2ccccc12 | · | 7.9µM* | ? | 1 | 3 | 13%
COCCn1c(=O)c(-c2cccs2)nc2cnc(N(C)C)nc21 | · | · | · | · | · | 4%
O=C(CN1C(=O)c2ccccc2C1=O)NCc1ccccn1 | 12% | 1% | -4% | 1 | 25 | 3%
O=C(Nc1ccc(-c2nc3cccnc3s2)cc1)c1ccco1 | -7% | -20% | 2% | 34* | 74* | 1%
Cc1cccc(-c2noc(Cc3ccc(Cl)cc3)n2)c1 | -8% | -10% | -4% | 40* | 96 | 5%
CCN(CCCNC(=O)c1nn(-c2ccc(OC)cc2)c(=O)c2c1c1ccccc1n2C)c1cccc(C)c1 | · | · | 2% | · | · | ·
CCOc1ccc(CCNCc2c(C(=O)O)c(C)n(Cc3ccccc3F)c2C)cc1 | · | · | -4% | · | · | ·
OCc1c(Cl)nc2ccccn12 | 0% | -11% | 7% | -1 | -6 | 4%
Cc1[nH]c2ccccc2c1/C=N/Nc1nc(N2CCCCC2)nc(N2CCCCC2)n1 | 0% | 1% | 0% | -2 | -12 | -4%
CCOC(=O)c1cccc(NC(=O)c2ccco2)c1 | -11% | -4% | -2% | 41* | 28* | -2%
C/C(=N/Nc1nc(C)cc(C)n1)c1ccc(Br)cc1 | -3% | 4% | -7% | -2 | · | ?
CC(C)[C@H](NC(=O)c1ccccc1)C(=O)OCc1nnc(-c2ccccc2)o1 | -8% | -1%[11.5 µM] | -7% | 13 | 24 | 13%
O=C(c1cnn(-c2nc3ccccc3s2)c1)c1ccccc1O | -1% | -7% | 0% | 30* | 47* | -5%
CCC(C)c1ccc(NC(=O)C2CC2)cc1 (stereo not given) | -22% | -3% | -2% | 25* | 59* | -11%
COc1ccc(-n2ncc3c2CC(C)(C)CC3NC(=O)c2ccc(OC)o2)cc1 (stereo not given) | 1% | 2% | -6% | -2 | 3 | 6%
O=C(O)c1cc(N=Nc2c(O)ccc3ccccc23)cc(C(=O)O)c1 | -12% | ? | 13µM* | 8 | -1 | -17%
